A short description of assay [1]: TOX21_p53_BLA_p2_viability: Viability Assessment in the Tox21 HCT-116 p53 Agonism Beta-lactamase Assay, Phase 2 (AID 2283591).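 Further: compound exposure lasted 16 h at 37 °C; actives lower the ATP signal meaning cytotoxicity.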 In outline: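 Cytotoxicity readout: CellTiter-Glo ATP luminescence, 30 min at room temperature, after the beta-lactamase read. Cells were HCT116 exposed 16 h at 37C to compounds pin-transferred at 217-fold dilution from DMSO stocks.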
Assay [2] has as its target Cellular tumor antigen p53 (Homo sapiens) (UniProt P04637). The experiment in a line: TOX21_p53_BLA_p2_ratio: Tox21 HCT-116 p53 Agonism Beta-lactamase Assay, Ratio, Phase 2 (AID 2283592). In outline:
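Read-out is the blue/green (460/530 nm, 405 nm excitation) ratio after 2 h CCF4-AM loading, fitted as gain versus DMSO. Compounds, pinned at 217-fold dilution from DMSO stocks, stayed 16 h on HCT-116 beta-lactamase reporter cells seeded 5 h earlier.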

Assay [3] can be described thus: TOX21_p53_BLA_p3_viability: Viability Assessment in the Tox21 HCT-116 p53 Agonism Beta-lactamase Assay, Phase 3 (AID 2283593).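 Further: cells exposed to compound for 16 h before reading.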 In outline: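 Cellular ATP was quantified by CellTiter-Glo luminescence, read after 30 min at room temperature. Beforehand, HCT116 cells (4000/well) received compound 5 h post-seeding, 217-fold diluted from DMSO, then incubated 16 h at 37C.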

Assay [4] deals with Cellular tumor antigen p53 (Homo sapiens) (UniProt P04637). The assay is described as follows: TOX21_p53_BLA_p3_ratio: Tox21 HCT-116 p53 Agonism Beta-lactamase Assay, Ratio, Phase 3 (AID 2283596). In outline:
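Cells were seeded at 4000/well, rested 5 h at 37C, then dosed with DMSO compound solutions (217-fold dilution) for 16 h. CCF4-AM substrate was loaded for 2 h at room temperature, and the 460/530 nm emission ratio was fitted for gain of signal versus DMSO.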

Assay [5] is described as follows: TOX21_p53_BLA_p4_viability: Viability Assessment in the Tox21 HCT-116 p53 Agonism Beta-lactamase Assay, Phase 4 (AID 2283597).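 Further: hits lower the luminescence signal meaning cytotoxicity.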 In outline:
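Cytotoxicity as reduced cellular ATP (CellTiter-Glo luminescence, 30 min room temperature), measured in the same wells following the CCF4 FRET p53 reading. Human HCT-116 cells received compounds in DMSO (217-fold dilution) for 16 h.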

Assay [6] addresses Cellular tumor antigen p53 (Homo sapiens) (UniProt P04637). The experiment in a line: TOX21_p53_BLA_p5_ratio: Tox21 HCT-116 p53 Agonism Beta-lactamase Assay, Ratio, Phase 5 (AID 2283599). In outline: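 Beta-lactamase reporter ratio (blue 460 nm over green 530 nm, 405 nm excitation) after 2 h CCF4-AM loading, in HCT-116 cells exposed 16 h at 37 C to compounds pinned at 217-fold dilution. Increases relative to DMSO baseline scored.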

The nature of assay [7]: TOX21_p53_BLA_p5_viability: Viability Assessment in the Tox21 HCT-116 p53 Agonism Beta-lactamase Assay, Phase 5 (AID 2283600). In outline: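 Viability came from CellTiter-Glo ATP luminescence, read after 30 min at room temperature. Before this, HCT-116 p53-bla cells (4000/well) had 16 hours of compound exposure at 37C, with DMSO stocks diluted 217-fold on transfer.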
Assay [8] concerns the target Cellular tumor antigen p53 (Homo sapiens) (UniProt P04637). The assay is described as follows: TOX21_p53_BLA_p4_ratio: Tox21 HCT-116 p53 Agonism Beta-lactamase Assay, Ratio, Phase 4 (AID 2283601). In outline:
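Signal is the blue/green (460nm/530nm) ratio of cleaved versus uncleaved CCF4-AM substrate, read after 2 h substrate loading. Cells were HCT116 carrying the p53-responsive beta-lactamase reporter, dosed 16 h at 37C, 5% CO2; CellTiter-Glo measured in parallel.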

The target of assay [9] is Norway rat Vesicular Monoamine Transporter (VMAT2), neurotransmitter transporter, Slc18a2 (gene 25549) (UniProt Q01827). The assay is described as follows: NVS_TR_rVMAT2: NovaScreen (NVS) Transporter Assay for Norway rat Vesicular Monoamine Transporter (VMAT2), neurotransmitter transporter (AID 2283376).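 Further: actives lower the bound radioligand signal below the DMSO level.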 In outline:
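Using rat forebrain membranes, specific radioligand binding to VMAT2 was measured by filtration and scintillation counting after 1 hour. Chemicals screened at 25 uM in duplicate, actives retested in concentration series, DMSO baseline.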

For assay [10], the target named is PGR (gene 5241) (UniProt P06401). The experiment in a line: TOX21_PR_BLA_Followup_Antagonist_ratio: Tox21 HEK293 Progesterone Receptor (PR) Antagonism Beta-lactamase Follow-Up Assay, Ratio (AID 2283934).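 Further: PR-UAS-bla HEK293T cells stimulated with 1 nM R5020 agonist for 16 hr.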 In outline:
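Cells are plated, rested 6 hr, then dosed with test compound in DMSO and challenged with 1 nM promegestone. After 16 hr incubation, substrate loading for 2 h at room temperature precedes fluorescence reading; viability is measured in the same wells.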

Assay [11] in a line: TOX21_PR_BLA_Followup_Antagonist_viability: Viability Assessment in the Tox21 HEK293 Progesterone Receptor (PR) Antagonism Beta-lactamase Follow-Up Assay (AID 2283936).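 Further: cells exposed to compound with R5020 agonist for 16 h; hits lower the luminescence signal meaning cytotoxicity.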 In outline: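 PR-UAS-bla HEK293T cells in medium with 2% charcoal-stripped FBS were treated with compounds plus R5020 for 16 hr at 37C. After the beta-lactamase read, CellTiter-Glo was added to the same wells and luminescence read after 30 min at room temperature.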

The nature of assay [12]: TOX21_PR_LUC_Followup_Antagonist_viability: Viability Assessment in the Tox21 HEK293 Progesterone Receptor (PR) Antagonism Luciferase Follow-Up Assay (AID 2283940). In outline: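 HEK293-PR-A-luc, 3,000 cells/well; 5 h at 37C/0% CO2; compound pin transfer; 16 h incubation; CellTiter-Glo ATP luminescence, signal loss = cytotoxicity.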

In general, AC50 refers to the midpoint of the concentration-response curve, whichever way the signal moves.

Where “and” joins values, the source holds several entries; their conditions need not be identical. Equal values may be shown once. Records with an inconclusive call do not appear. A structure can be active in one record and inactive in another. Calls of active or inactive are those of the source. How the source made its calls: active means hit-call score of the fitted dose curve at least 0.9, where 1 is the maximum; inconclusive means response in the unintended direction; inactive means score below 0.9.

Norway rat Vesicular Monoamine Transporter (VMAT2), neurotransmitter transporter, Slc18a2 (gene 25549), sequence (Q01827 whole entry, looked up): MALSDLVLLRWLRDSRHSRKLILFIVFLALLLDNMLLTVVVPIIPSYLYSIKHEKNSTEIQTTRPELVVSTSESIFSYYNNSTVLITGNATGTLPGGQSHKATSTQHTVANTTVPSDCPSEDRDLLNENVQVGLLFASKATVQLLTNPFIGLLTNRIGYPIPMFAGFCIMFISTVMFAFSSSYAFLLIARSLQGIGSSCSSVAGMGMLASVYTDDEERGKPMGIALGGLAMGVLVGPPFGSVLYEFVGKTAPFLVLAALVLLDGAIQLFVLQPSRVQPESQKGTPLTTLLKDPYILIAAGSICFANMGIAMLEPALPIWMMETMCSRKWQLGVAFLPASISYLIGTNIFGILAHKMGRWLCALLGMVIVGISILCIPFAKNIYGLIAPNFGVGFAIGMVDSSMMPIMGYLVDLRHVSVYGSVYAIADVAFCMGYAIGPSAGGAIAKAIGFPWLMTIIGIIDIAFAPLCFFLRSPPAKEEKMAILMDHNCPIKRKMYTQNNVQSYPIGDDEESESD
Cellular tumor antigen p53 (Homo sapiens), sequence (P04637 whole entry, looked up): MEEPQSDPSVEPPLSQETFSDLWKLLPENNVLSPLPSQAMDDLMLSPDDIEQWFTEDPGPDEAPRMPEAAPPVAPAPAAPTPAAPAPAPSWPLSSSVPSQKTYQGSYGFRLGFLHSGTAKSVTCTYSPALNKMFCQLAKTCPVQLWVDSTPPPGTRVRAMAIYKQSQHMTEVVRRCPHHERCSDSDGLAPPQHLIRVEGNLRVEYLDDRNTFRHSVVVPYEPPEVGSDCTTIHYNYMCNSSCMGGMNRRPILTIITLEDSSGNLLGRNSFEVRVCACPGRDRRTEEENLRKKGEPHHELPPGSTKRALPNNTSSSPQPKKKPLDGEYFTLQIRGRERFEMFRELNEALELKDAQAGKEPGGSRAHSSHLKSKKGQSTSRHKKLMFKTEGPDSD
PGR (gene 5241), sequence (P06401 whole entry, looked up): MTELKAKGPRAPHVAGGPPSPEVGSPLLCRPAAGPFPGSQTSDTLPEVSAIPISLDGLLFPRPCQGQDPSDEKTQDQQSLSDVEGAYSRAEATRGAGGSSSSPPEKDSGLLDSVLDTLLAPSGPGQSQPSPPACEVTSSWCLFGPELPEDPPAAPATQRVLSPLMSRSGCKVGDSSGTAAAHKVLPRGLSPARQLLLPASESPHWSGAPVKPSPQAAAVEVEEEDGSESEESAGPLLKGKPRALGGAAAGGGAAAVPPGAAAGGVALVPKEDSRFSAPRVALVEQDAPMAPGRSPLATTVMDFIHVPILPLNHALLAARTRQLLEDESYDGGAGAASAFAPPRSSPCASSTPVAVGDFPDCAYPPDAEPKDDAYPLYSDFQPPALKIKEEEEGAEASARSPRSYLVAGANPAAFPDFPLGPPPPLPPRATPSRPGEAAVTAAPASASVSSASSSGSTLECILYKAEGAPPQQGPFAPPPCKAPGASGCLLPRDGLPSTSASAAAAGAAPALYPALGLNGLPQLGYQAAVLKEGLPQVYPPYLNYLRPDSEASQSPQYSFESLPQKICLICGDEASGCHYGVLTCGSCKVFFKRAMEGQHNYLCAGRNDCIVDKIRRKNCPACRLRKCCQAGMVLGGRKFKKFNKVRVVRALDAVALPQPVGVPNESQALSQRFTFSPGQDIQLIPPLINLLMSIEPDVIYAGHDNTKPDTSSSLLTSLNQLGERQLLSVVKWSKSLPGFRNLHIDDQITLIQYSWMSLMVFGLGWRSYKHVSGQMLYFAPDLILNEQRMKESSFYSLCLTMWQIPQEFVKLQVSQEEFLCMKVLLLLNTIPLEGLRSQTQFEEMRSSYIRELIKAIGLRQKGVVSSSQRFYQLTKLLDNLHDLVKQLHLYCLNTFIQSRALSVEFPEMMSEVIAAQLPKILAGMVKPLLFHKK

As for `CCCCCCCCCCCCCCn1cc[n+](C)c1`, the AC50 in assay [1] is 82.2 µM (active) and 60.1 µM (active); in [2], 6.74 µM (active) and 2.12 µM (active); in assay [3], 10.3 µM (active) and 77.3 µM (active); in assay [4] it was 14 µM (active) and 6.93 µM (active); in assay [5], 598 nM (active) and 40 µM (active); in assay [6] it was 49.6 µM (active) and 39.7 µM (active). In addition, the AC50 is 86.2 µM (active) and 46.2 µM (active) in assay [7]; 63.9 µM (active) and 63.4 µM (active) in assay [8]. Also, the compound was classed as inactive in [1], in assay [2], in assay [3], in assay [4], in assay [5] and in assay [7]. In assay [8], the result was inactive.

With `CCCCCCCCCCCCCC[P+](CCCCCC)(CCCCCC)CCCCCC`, the AC50 in assay [1] is 33.6 µM (active) and 20.1 µM (active); in assay [3], 46.3 µM (active) and 28.9 µM (active); in assay [4], 67.4 µM (active) and 50.1 µM (active) and 7.15 µM (active); in assay [5], 34.3 µM (active) and 20.3 µM (active); in assay [6], 59.5 µM (active) and 58.6 µM (active); in assay [7], 32.3 µM (active) and 26.6 µM (active). Further, in assay [8], the AC50 was 66 µM (active) and 48.6 µM (active). The outcome in [1], in [5] and in assay [6] was inactive.

`COc1cccc(O)c1`: the compound was called inactive in [9].

Consider `CCOCN(C(=O)CS(=O)(=O)O)c1c(C)cccc1CC`, for which the compound was classed as inactive in assay [9].

In the case of `CCOC(=O)CC(=O)OCC`, in assay [9], the call was inactive.

For `O=C=NC1CCC(CC2CCC(N=C=O)CC2)CC1` (centres undefined), the AC50 in assay [9] was 9.03 µM (active).

In the case of `CN(C)c1ccc(C(=C2C=CC(=[N+](C)C)C=C2)c2ccccc2)cc1`, the outcome in assay [9] was inactive.

With `Clc1ccc(Nc2nnc(Cc3ccncc3)c3ccccc23)cc1`, the AC50 in assay [9] is 7.04 µM (active).

In the case of `Cc1cc(CCC(=O)OCCOCCOCCOC(=O)CCc2cc(C)c(O)c(C(C)(C)C)c2)cc(C(C)(C)C)c1O`, the outcome in assay [9] was inactive.

`CC[N+](CC)(CC(=O)Nc1c(C)cccc1C)Cc1ccccc1`: the result in assay [9] was inactive.

For `CC(C)(C)CC(C)(C)c1ccc(OCCOCC[N+](C)(C)Cc2ccccc2)cc1`, the compound was called inactive in [9].

For the compound `C1CNCCN1`, the compound was called inactive in assay [9].

For the compound `c1ccc(-c2nc3ccccc3[nH]2)cc1`, the AC50 in [9] is 6.56 µM (active).

Turning to `Cc1ccc(O)c(C(C)(C)C)c1`, the outcome in assay [9] was inactive.

In the case of `COC(=O)OC`, the outcome in assay [9] was inactive.

As for `C=C(C)C(=O)OCCOCCOCCOC(=O)C(=C)C`, in assay [9], the compound was called inactive.

For `CC1CCC(C(C)C)C(OC(=O)c2ccccc2N)C1` (centres undefined), the AC50 in [1] was 45.5 µM (active) and 38.5 µM (active); in assay [2], 76.3 µM (active); in assay [3], 23 µM (active); in [5], 45.5 µM (active) and 34.7 µM (active); in [6], 42.8 µM (active); in assay [7] it was 31.7 µM (active). In addition, the outcome in [2], in [4], in assay [7] and in assay [8] was inactive.

With `CCCCCCCCCCCCCCCC[N+](C)(C)CC`, the call in [9] was inactive.

Regarding `CCCCCCCCCCCCCCCCCC(=O)OCC(CC)CCCC` (centres undefined), the outcome in [9] was inactive.

With `C[C@]12C/C(=C/O)C(=O)C[C@@H]1CC[C@@H]1[C@@H]2CC[C@@]2(C)[C@H]1CC[C@]2(C)O`, the compound was classed as inactive in assay [1], in assay [2], in [3], in assay [6], in assay [7] and in assay [8]. For the same compound, the outcome in assay [10], in [11] and in assay [12] was inactive. Further, the AC50 in assay [2] was 42.5 µM (active); in assay [3], 66.6 µM (active); in [5], 52.8 µM (active) and 34.6 µM (active); in [7], 71.4 µM (active); in assay [8], 42.4 µM (active).

In the case of `[Cl][Sc]([Cl])[Cl]`, in assay [9], the compound was classed as inactive.

As for `CC(CC(C#N)(c1ccccc1)c1ccccc1)N(C)C` (centres undefined), the result in assay [1] was inactive.

Consider `CCCCCCCCCCCCCCCC(=O)OC/C=C(C)/C=C/C=C(C)/C=C/C1=C(C)CCCC1(C)C`, for which the compound was classed as inactive in [9].

Regarding `C[Si](C)O[Si](C)C`, the call in assay [9] was inactive.

The record behind these values is PubChem BioAssay (EPA / NIEHS).
